Only some compounds are listed: those with a hit (about 4.9% of all), similar ones and a draw of the others.
MPTP block = inhibitors of mitochondrial permeability transition pore; isolated mouse mitochondria, Ca2+ swelling absorbance, 30 min; inhibition, % at 10 µM; 360,000 compounds, 1.4% hits; AID 602449;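 active = inhibition of 50% or more, scaled per plate between neutral and stimulator controls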
Platelet DG rel = modulates dense granule release in human platelets | inhibition, %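 (compounds screened at 7.5 µM in platelet-rich plasma)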 | human platelet-rich plasma, SFLLRN dense granule ATP release, luminescence | 300,000 compounds, 0.22% hits;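 active = mean replicate score, as percent of positive control, at or above 50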
HSP90 inh = inhibitors of HSP90 luciferase refolding in rabbit reticulocyte lysate. luciferase refolding luminescence, 3 h. inhibition, % at 5.6 µM. 290,000 compounds, 0.91% hits;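 active = inhibition above the screen-wide mean plus 3 SD, computed separately per campaign, cut at about 16% in these data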;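 also: inhibitors lower the luminescence because luciferase stays unfolded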
dFosB act = activators of mouse delta FosB homodimer; P13346; purified delta FosB, TAMRA-CDK5 oligo fluorescence polarization; percent of positive-control signal above neutral wells; activation, % at 25 µM; 340,000 compounds, 0.99% hits; AID 493131;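 active = mean activation above about 17%, with every replicate also reaching it, limit read from the data, passing the limit was not always enough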
Target sequence (P13346 whole entry, looked up): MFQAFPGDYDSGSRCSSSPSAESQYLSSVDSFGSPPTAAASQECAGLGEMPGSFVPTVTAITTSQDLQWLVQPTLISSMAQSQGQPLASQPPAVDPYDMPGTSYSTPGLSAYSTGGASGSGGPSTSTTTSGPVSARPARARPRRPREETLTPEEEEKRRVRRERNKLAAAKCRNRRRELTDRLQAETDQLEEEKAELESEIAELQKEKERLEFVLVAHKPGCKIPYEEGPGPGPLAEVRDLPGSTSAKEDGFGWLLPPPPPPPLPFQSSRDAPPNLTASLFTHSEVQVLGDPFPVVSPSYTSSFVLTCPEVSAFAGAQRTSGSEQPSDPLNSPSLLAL
HSF1 activator = increases HSF-1 driven luciferase reporter signal; NIH3T3-HGL HSF-1 luciferase reporter, MG132, 8 h; 100% = twice DMSO control signal; activation, % at 9 µM; 300,000 compounds, 1.7% hits;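 active = mean replicate activation of at least 50% with a set share of replicates each reaching 50%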
HSF1 inh = HSF1 inhibition. NIH3T3-HGL HSE-luciferase, MG132-induced, luminescence 8 h; stronger effect = lower value. activity change, negative = inhibition, % at 7.5 µM (by protocol). 300,000 compounds, 0.77% hits. AID 2098;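 active = more than half of replicate wells show activity change below -50%, luminescence cut by over half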;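 also: luciferase reports HSF-1 transcriptional activity via heat shock element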
Rh123 counter = mitochondrial membrane potential, counter-screen. AID 624504. shares compounds with MPTP block. inhibition, % at 10 µM. 5,000 compounds, 78% hits. isolated mitochondria, Rhodamine 123 fluorescence; in the data active = inhibition above about 22%
MPTP abs DR = dose response confirmation of mitochondrial permeability transition pore inhibitors; shares compounds with MPTP block; isolated mitochondria swelling, absorbance; IC50, µM; 780 compounds, 58% hits; in the data active = IC50 below about 20 µM
MPTP counter DR = counter-screen for mitochondrial permeability transition pore inhibitors, dose response; IC50, µM; 780 compounds, 49% hits; shares compounds with MPTP block; AID 651564; isolated mitochondria counterscreen, fluorescence read-out; in the data active = IC50 below about 80 µM
Large screens that a line does not name were inactive (follow-up assays come after a bar, where shown).

Cc1ncc(CO)c(/C=N/NC(=O)c2ccccc2Br)c1O	none
CC[C@H](C)[C@@H](CN[C@H](C)CNC)NCCC(c1ccccc1)c1ccccc1	MPTP block 101.0 | Rh123 counter inactive | MPTP abs DR 3.81 | MPTP counter DR inactive
Cn1ncc(Cl)c1C(=O)N1CCN(C(=O)c2ccco2)CC1	MPTP block 73.0 | Rh123 counter inactive | MPTP abs DR inactive | MPTP counter DR inactive
COc1ccccc1NC(=O)NC1CCS(=O)(=O)C1 (stereo unspecified)	none
O=C(CSc1nnnn1-c1ccccc1)CSc1nnnn1-c1ccccc1	none
CC(C)Cn1c(N)c(C(=O)COC(=O)CC23CC4CC(CC(C4)C2)C3)c(=O)n(C)c1=O	MPTP block 80.7 | Rh123 counter 115.8
CSc1nc(Cl)c(Cc2ccc(OC(C)C)cc2)c(N(C)C)n1	MPTP block 60, HSF1 activator 59 | Rh123 counter inactive | MPTP abs DR inactive | MPTP counter DR 35
Cc1nc2c(C(=O)NCCC(C)C)c[nH]n2c(=O)c1Cc1ccccc1F	MPTP block 78.4 | Rh123 counter 58.8
C[C@H](CO)N1C[C@H](C)[C@@H](CN(C)C(=O)NC2CCCCC2)Oc2c(NC(=O)Nc3ccc(C(F)(F)F)cc3)cccc2C1=O	none (no result: Platelet DG rel, HSP90 inh, HSF1 activator, HSF1 inh)
O=C(COc1ccccc1/C=C1\SC(=S)NC1=O)Nc1ccc(F)cc1	MPTP block 61.0 (no result: Platelet DG rel, HSP90 inh, HSF1 activator, HSF1 inh) | Rh123 counter 77.6
Cc1c(NC(=O)Nc2ccc(F)cc2F)c(=O)n(-c2ccccc2)n1C	none
O=C(Nc1ccc(Cl)cc1)c1ccc(-n2cccn2)c([N+](=O)[O-])c1	MPTP block 72.9 | Rh123 counter 66.4
Cc1nn(C)c(C(=O)NCc2ccc(Cl)cc2)c1Cl	MPTP block 93 | Rh123 counter 86
CCCC1=NN(c2ccc([N+](=O)[O-])cc2)C(=O)/C1=C\N(C)C	MPTP block 77.7 | Rh123 counter 25.6
O=C(/C(=N\Nc1ccc(Br)cc1)Sc1nnnn1-c1ccccc1)c1ccccc1	MPTP block 90.5 | Rh123 counter 74.1
COc1cc(/C=C/C(=O)O)cc(S(=O)(=O)Nc2ccc(S(=O)(=O)N3CCCCC3)cc2)c1OC	none (no result: Platelet DG rel, HSP90 inh, HSF1 activator, HSF1 inh)
COc1cc(C(=O)Nc2ccc(Cl)c(C(F)(F)F)c2)cc(OC)c1OC	MPTP block 80.8 | Rh123 counter 77.4
Cc1cccc(N2CCN(C(=O)C(Cc3ccccc3)n3cccc3)CC2)c1C (stereo unspecified)	none
O=C(/C=C/c1ccco1)Oc1cc(Br)cc(/C=N/NC(=O)c2ccccc2O)c1	MPTP block 66 | Rh123 counter 63
Cn1ncc(Cl)c1C(=O)NC(=S)Nc1sc2c(c1C#N)CCCCC2	MPTP block 90 | Rh123 counter inactive | MPTP abs DR inactive | MPTP counter DR <2.5
CN1CCN(NC(=O)c2cc(Br)ccc2Cl)CC1	none
CCN(CC)S(=O)(=O)c1ccc(S(=O)(=O)N(CC(=O)Nc2ccccc2)CC2CCCO2)cc1 (stereo unspecified)	none
CCOC(=O)c1sc2nc(C)n(N)c(=O)c2c1C	none
O=C(O)c1cnc(-c2ccccc2)nc1-c1ccccc1	none
COc1ccc(C2=C/C(=C\c3ccccc3OC(C)=O)C(=O)O2)cc1	none
COc1ccc2cc(C(N)=O)c(=Nc3ccc(C)cc3)oc2c1	none
Oc1ccccc1-c1n[nH]c(-c2ccccc2O)n1	MPTP block 86.9 (no result: Platelet DG rel, HSP90 inh, HSF1 activator, HSF1 inh) | Rh123 counter 84.5
Cc1ccc(C(=O)NNC(=S)Nc2cccc(Cl)c2Cl)cc1[N+](=O)[O-]	MPTP block 103 | Rh123 counter 85
c1csc(CNc2ncnc3sccc23)c1	MPTP block 90 | Rh123 counter 73
Cc1cc(S(=O)(=O)N2CCOCC2)ccc1OCC(=O)NCc1ccccn1	none
Cc1nc2c(Br)cc(Br)cc2c(=O)n1-c1ccccc1NC1OCC(O)C(O)C1O (stereo unspecified)	none (no result: Platelet DG rel, HSP90 inh)
COc1ccc(NC(=O)CN(C)C(=O)c2c(-c3c(F)cccc3Cl)noc2C)cc1	none (no result: HSP90 inh)
COc1cc(-c2[nH]ncc2CN2CCN(c3cccc(C)n3)CC2)cc(OC)c1OC	none
CCc1nn2c(N)c(/C=C3\C=Nc4ccccc43)c(=O)nc2s1	none
S=C(Nc1cccc(Cl)c1)Nc1ccccc1Oc1ccccc1	MPTP block 91.3 | Rh123 counter 110.4
CCC/C=C/c1ccc(CN2C(CC(C)C)C(=O)N(Cc3cn(Cc4ccco4)nn3)CCS2(=O)=O)cc1 (stereo unspecified)	none (no result: Platelet DG rel, HSP90 inh, dFosB act, HSF1 activator, HSF1 inh)
O=C(Nc1cccc(/C=C/c2nc3ccccc3c(=O)[nH]2)c1)c1ccccc1Cl	none
CN1CCC(NC(=O)Nc2ccc(Br)cc2)CC1	MPTP block 67 | Rh123 counter 83
COc1ccccc1-c1c(-c2ccc(OCC(=O)NN)cc2O)n[nH]c1C(F)(F)F	none
CCOc1cc(CNCCO)cc(Br)c1OCc1ccccc1Cl	MPTP block 82 | Rh123 counter 20
Cc1cc(NC(=O)CSc2ccc(-c3ccc(F)cc3)nn2)no1	none
COc1ccc(C2=NCC(CSc3nccc(=O)[nH]3)S2)cc1 (stereo unspecified)	none
CCc1nc2ccc(C(=O)Nc3cccc(OCC(=O)N(C)C)c3)cn2c1N(C)Cc1cc2ccccc2s1	none (no result: Platelet DG rel, HSP90 inh, dFosB act, HSF1 activator, HSF1 inh)
Cc1c(C(=O)N/N=C/c2ccccc2)[nH]c2ccc(Cl)cc12	MPTP block 86.6 | Rh123 counter 88.8
CCOC(=O)NC(=O)/C(C#N)=N\Nc1cccc(OC)c1	none
O=C(COc1ccc(C(=O)c2ccccc2)cc1)Nc1cccnc1	MPTP block 81 | Rh123 counter 82
Cc1ccc(C2CC2C(=O)NNC(=S)Nc2cccc(Cl)c2)cc1 (stereo unspecified)	MPTP block 60.6 | Rh123 counter 70.4
NS(=O)(=O)c1ccc(CCNCc2cc(Br)ccc2OCc2ccccc2F)cc1	MPTP block 78 | Rh123 counter 66
COc1ccc(S(=O)(=O)NC(=O)C2(C)CCN2C(=O)C(C)(C)c2ccccc2)cc1 (stereo unspecified)	none (no result: Platelet DG rel, HSP90 inh, dFosB act, HSF1 activator, HSF1 inh)
O=C(Nc1ccc(F)c(F)c1)NC1CCCCC1	MPTP block 53 | Rh123 counter 89
Cc1cccc(NC(=O)C(C)OC(=O)c2ccccc2NS(=O)(=O)c2cc(C)c(C)c([N+](=O)[O-])c2)c1 (stereo unspecified)	MPTP block 93.1 | Rh123 counter 64.8
CCn1c(SCC(=O)Nc2ccccc2OC)nc2ccccc2c1=O	none (no result: HSF1 activator, HSF1 inh)
CN(C)CCN(C(=O)/C=C/c1cccs1)c1nc2ccc(F)cc2s1	MPTP block 72 | Rh123 counter inactive | MPTP abs DR 13 | MPTP counter DR inactive
N=c1n(CCO)c2ccccc2n1Cc1ccc(Cl)cc1	MPTP block 89 | Rh123 counter inactive | MPTP abs DR 13 | MPTP counter DR 48
Cc1cccc(N2CCN(C(=O)CSCc3c(C)noc3C)CC2)c1C	MPTP block 90, HSF1 activator 54 | Rh123 counter 75

Source: PubChem
